# Where two headings read alike, the source gives them in different places.
# Legend:
# Parameters in all cases: species or system human, MV4-11 + K-562 + COLO205 + SK-N-BE2 + OVCAR-8
# JAK2 = conditions: read-out: apparent Kd, n = 1
# PIM2 = conditions: read-out: apparent Kd; compound concentrations:100 nM and 1000 nM (sheet 'Samples'); n = 1
# MAPK10 = conditions: read-out: apparent Kd, compound concentrations: 100 nM and 1000 nM (sheet 'Samples'), n = 1
# MAPK14 = conditions: read-out: apparent Kd, compound concentrations: 100 nM and 1000 nM (sheet 'Samples'), n = 1
# MAPK11 = conditions: read-out: apparent Kd, compound concentrations: 100 nM and 1000 nM (sheet 'Samples'), n = 1
# MAP3K1 = conditions: read-out: apparent Kd; compound concentrations: 100 nM and 1000 nM (sheet 'Samples'), CATDS: 0.38790530075406598; n = 1
# PLK1 = conditions: read-out: apparent Kd; compound concentrations: 100 nM and 1000 nM (sheet 'Samples'), CATDS: 0.48589470973507998; n = 1
# SLK = conditions: read-out: apparent Kd; compound concentrations: 100 nM and 1000 nM (sheet 'Samples'), CATDS: 0.160364449090587; n = 1
# STK10 = conditions: read-out: apparent Kd; compound concentrations: 100 nM and 1000 nM (sheet 'Samples'), CATDS: 0.19500034290566101; n = 1
# MAPK9 = conditions: read-out: apparent Kd, compound concentrations: 100 nM and 1000 nM (sheet 'Samples'), n = 1
# MAPKAPK2 = conditions: read-out: apparent Kd, compound concentrations: 100 nM and 1000 nM (sheet 'Samples'), n = 1
# NLK = conditions: read-out: apparent Kd, compound concentrations: 100 nM and 1000 nM (sheet 'Samples'), n = 1
# NQO1 = conditions: read-out: apparent Kd; compound concentrations: 100 nM and 1000 nM (sheet 'Samples'), CATDS: 0.141428074132052; n = 1
# MAP2K1 = conditions: read-out: apparent Kd; compound concentrations:100 nM and 1000 nM (sheet 'Samples'); n = 1
# PIK3C2A = conditions: read-out: apparent Kd; compound concentrations:100 nM and 1000 nM (sheet 'Samples'); n = 1
# PIK3C3 = conditions: read-out: apparent Kd; compound concentrations:100 nM and 1000 nM (sheet 'Samples'); n = 1
# RIOK2 = conditions: read-out: apparent Kd; compound concentrations:100 nM and 1000 nM (sheet 'Samples'); n = 1
# MAP2K5 = conditions: read-out: apparent Kd; compound concentrations:100 nM and 1000 nM (sheet 'Samples'); n = 1
# PBK = conditions: read-out: apparent Kd; compound concentrations:100 nM and 1000 nM (sheet 'Samples'); n = 1
# PTK6 = conditions: read-out: apparent Kd; compound concentrations:100 nM and 1000 nM (sheet 'Samples'); n = 1
# RIPK2 = conditions: read-out: apparent Kd; compound concentrations:100 nM and 1000 nM (sheet 'Samples'); n = 1
# RIPK3 = conditions: read-out: apparent Kd; compound concentrations:100 nM and 1000 nM (sheet 'Samples'); n = 1
# SIK2 = conditions: read-out: apparent Kd; compound concentrations:100 nM and 1000 nM (sheet 'Samples'); n = 1
# MAP3K6 = conditions: read-out: apparent Kd; compound concentrations: 100 nM and 1000 nM (sheet 'Samples'), CATDS: 0.469017197153689; n = 1
# MAPK8 = conditions: read-out: apparent Kd; compound concentrations: 100 nM and 1000 nM (sheet 'Samples'), CATDS: 7.6573616533716707E-2; n = 1
# NUAK1 = conditions: read-out: apparent Kd; compound concentrations: 100 nM and 1000 nM (sheet 'Samples'), CATDS: 9.4194293053738595E-2; n = 1
smiles,measurement,setting,value
CC(=O)N[C@@H](Cc1ccc(OP(=O)(O)O)cc1)C(=O)N[C@H]1CCC(=O)N2CCC[C@@H](C(=O)NCc3ccccc3)N2C1=O [RO0324253-000],potency estimated from few doses,JAK2; compound concentrations:100 nM and 1000 nM (sheet 'Samples'),712 nM
same,potency estimated from few doses,PIM2,1770 nM
O=C(O)/C=C/C(=O)O.OCCCNc1nccc(-c2c(-c3ccc(F)cc3)nn3cc(C(F)(F)F)ccc23)n1 [GW569293E],potency estimated from few doses,MAPK10; CATDS: 0.51132000357216201,1430 nM
same,potency estimated from few doses,MAPK14; CATDS: 0.48917036256560797,1570 nM
CN(C)CC#Cc1cccc(C(=O)c2cnn(-c3ccc(F)cc3)c2N)c1.Cl [RO1154641-001],potency estimated from few doses,MAPK11; CATDS: 0.57557980724534297,758 nM
same,potency estimated from few doses,MAPK14; CATDS: 0.44196522207196598,1300 nM
C[C@@H](Oc1cc(-n2cnc3cc(-c4ccnc(NCCS(C)(=O)=O)c4)ccc32)sc1C(N)=O)c1ccccc1Cl [GSK907232A],potency estimated from few doses,MAP3K1,80.6 nM
same,potency estimated from few doses,PLK1,53.6 nM
same,potency estimated from few doses,SLK,1330 nM
same,potency estimated from few doses,STK10,534 nM
Cn1c(=O)c(Sc2ccccc2F)cc2cnc(NC3CCOCC3)nc21 [RO4944065-000],potency estimated from few doses,MAPK10; CATDS: 0.25998811221784501,524 nM
same,potency estimated from few doses,MAPK14; CATDS: 0.14533669978761299,1580 nM
same,potency estimated from few doses,MAPK9; CATDS: 0.21193161628333601,732 nM
same,potency estimated from few doses,MAPKAPK2; CATDS: 0.161840015907707,1230 nM
same,potency estimated from few doses,NLK; CATDS: 0.13689405577896799,1840 nM
same,potency estimated from few doses,NQO1,1690 nM
O=C1NC(=O)C(c2ccc(Cl)cc2)=C1Nc1cccc(Cl)c1 [SB-317651],potency estimated from few doses,MAP2K1,1860 nM
same,potency estimated from few doses,PIK3C2A,2450 nM
same,potency estimated from few doses,PIK3C3,1570 nM
same,potency estimated from few doses,PIM2,1320 nM
same,potency estimated from few doses,RIOK2,1500 nM
CNC(=O)Oc1cc(C)c(/C=C/c2cncc(C(=O)NC)c2)c(C)c1 [GW432441X],potency estimated from few doses,MAP2K5,231 nM
same,potency estimated from few doses,PBK,1680 nM
same,potency estimated from few doses,PTK6,45.3 nM
same,potency estimated from few doses,RIPK2,28.1 nM
same,potency estimated from few doses,RIPK3,399 nM
same,potency estimated from few doses,SIK2,1320 nM
CCOc1cc(N2CCC(O)CC2)ccc1Nc1ncc2c(n1)N(C)c1ccccc1C(=O)N2C [XMD8-92],potency estimated from few doses,MAP2K1,1780 nM
Cl.Nc1c(C(=O)c2cccc(-c3ccncc3)c2)cnn1-c1ccc(F)cc1 [RO1165037-001],potency estimated from few doses,MAP3K6,1810 nM
same,potency estimated from few doses,MAPK11; CATDS: 0.53536571927793597,1390 nM
Nc1c(C(=O)c2cccc(OC[C@H](O)CO)c2)cnn1-c1ccc(F)cc1 [RO3201196-000],potency estimated from few doses,MAPK11; CATDS: 1,697 nM
O=c1c(Oc2ccc(F)cc2F)cc2cnc(NC3CCOCC3)nc2n1C1CCS(=O)(=O)CC1 [RO5036538-000],potency estimated from few doses,"JAK2; compound concentrations: 100 nM and 1000 nM (sheet 'Samples'), CATDS: 0.12292389109729",230 nM
same,potency estimated from few doses,MAPK10; CATDS: 0.124709728908191,221 nM
same,potency estimated from few doses,MAPK11; CATDS: 7.2010910388864605E-2,1420 nM
same,potency estimated from few doses,MAPK14; CATDS: 0.47843238213420702,13.9 nM
same,potency estimated from few doses,MAPK8,1060 nM
same,potency estimated from few doses,MAPK9; CATDS: 9.6122690538123806E-2,462 nM
same,potency estimated from few doses,MAPKAPK2; CATDS: 0.314538074262177,28.2 nM
same,potency estimated from few doses,NLK; CATDS: 8.6125216910038493E-2,667 nM
same,potency estimated from few doses,NUAK1,493 nM

# From paper PMC11062922 (Nature Chemical Biology, 2023)
